The list is a sample of the results.
aSyn UTR act = Activators via SNCA 5'UTR binding, MLPCN; alpha-synuclein 5'UTR reporter, activators screen; activity score, % (tested at 7.5 µM), hits read low; 7.1% of 300,000 active; AID 1814; in the data active = activity score below about -60%
Large screens that a line does not name were inactive.

Cc1ccc(C(=O)/C=C/c2cn(CN3CCN(C)CC3)c3ccccc23)cc1	aSyn UTR act -231
CC(C)NC(=O)N1CCCN(c2nc3ccc(Cl)cc3s2)CC1	aSyn UTR act -62
C=CCSc1ncc(C(=O)OCC)c(N)n1	aSyn UTR act -101
COc1ccccc1N1CCN(/N=C/c2cccc(O)c2)CC1	aSyn UTR act -111.5
CCOc1cccc(-c2csc(C3COc4ccccc4O3)n2)c1 (stereo unspecified)	aSyn UTR act -106
Cc1ccc(NC(=O)N2CCCC2)cc1Cl	aSyn UTR act -73
CCOc1ccc(/C=C/C(=O)C(C(N)=O)=C2SCCS2)cc1	aSyn UTR act -162
CCc1ccc(C(=O)N/N=C/c2ccc(Cl)cc2Cl)nc1	aSyn UTR act -75
Cn1cc(/C=C2\SC(=O)N(c3ccccc3)C2=O)c2ccccc21	aSyn UTR act -217
O=C(c1cc(-c2ccc(Cl)c(Cl)c2)on1)N1CCCCC1	aSyn UTR act -193
NS(=O)(=O)c1cccc(NC(=O)/C=C/c2cccs2)c1	aSyn UTR act -101
Cc1cc2oc(C(=O)Nc3c(C)n(C)n(-c4ccccc4)c3=O)c(C)c2cc1C	aSyn UTR act -63
O=[N+]([O-])c1cccc(-c2ccc(C(=S)N3CCOCC3)o2)c1	aSyn UTR act -107
Cn1c(CN2CCCCC2)nc2cc(NC(=O)c3cccs3)ccc21	aSyn UTR act -68
O=C(CSCc1ccc(F)cc1)Nc1ccc(F)cc1	aSyn UTR act -76
c1ccc(Nc2nc(-c3ccccc3)ns2)cc1	aSyn UTR act -144
Fc1ccc(-c2nnn(Cc3ccc(F)cc3Cl)n2)cc1	aSyn UTR act -71
O=C(c1ccc(-c2nc3ccccc3s2)s1)N1CCOCC1	none
Cc1ccc2nc(Cc3ccc(N)cc3)[nH]c2c1	aSyn UTR act -90
O=C(NCc1cccnc1)c1c[nH]c2cc3c(cc2c1=O)OCCO3	aSyn UTR act -123.3
Clc1ccccc1OCc1nnc(-c2ccccc2)o1	aSyn UTR act -109.4
Cc1nc(NC(=O)c2cncc(Br)c2)ccc1Br	aSyn UTR act -109
COc1cc(OC)cc(-c2cc3nc(C)cc(N4CCN(C(=O)c5ccco5)CC4)n3n2)c1	aSyn UTR act -70
O=C(Nc1csc(Cl)c1)c1ccccc1	aSyn UTR act -160.6
Clc1cccc(/C=N\Nc2nccs2)c1	aSyn UTR act -168
O=C(Nc1cccc(C(=O)O)c1)/C(=C\c1ccc2c(c1)OCO2)NC(=O)c1ccc(Br)o1	aSyn UTR act -68
O=C1c2ccccc2S(=O)(=O)N1CC1CC(c2ccc(Cl)cc2)=NO1 (stereo unspecified)	aSyn UTR act -197.4
CN(C)CCN(C(=O)c1ccc2c(c1)CCCC2)c1nc2cc3c(cc2s1)OCCO3	aSyn UTR act -75
O=C(NC(=S)NCC1CCCO1)c1ccc(Br)o1 (stereo unspecified)	aSyn UTR act -108.4
O=[N+]([O-])c1ccc(-c2nc3ccc([N+](=O)[O-])cc3[nH]2)cc1	aSyn UTR act -143
O=C(Nc1ccc(-c2nc3cccnc3s2)cc1)c1ccc(Br)o1	aSyn UTR act -159
CCOc1ccc(C(=O)Nc2cc(C)ccn2)cc1	none
COc1cccc(/C=N/Nc2ccc(Cl)nn2)c1OC	aSyn UTR act -155
O=C(CSCC(=O)Nc1ccccc1)N/N=C/c1c(O)ccc2ccccc12	none
CC(C)NC(=O)CCc1nnc(Cc2cccc(C(F)(F)F)c2)o1	aSyn UTR act -95
c1ccc2[nH]c(NCc3ccc4c(c3)OCO4)nc2c1	aSyn UTR act -179.5
Cc1ccc(/C=N/Nc2nncn2N)cc1	aSyn UTR act -120
COc1ccc(-c2cc(=Nc3c(C)n(C)n(-c4ccccc4)c3=O)c3ccccc3o2)cc1	aSyn UTR act -269.6
CCCNC(=O)c1cc(-c2ccco2)on1	aSyn UTR act -335
CCN(CC)c1ccc(/C=N/NC(=O)C2CC2)cc1	aSyn UTR act -62
COC(=O)c1ccc(N2CCC(C)CC2)c(N)c1	aSyn UTR act -99
O=C(Nc1ccc(Nc2ccccc2)cc1)c1ccccc1	aSyn UTR act -176.5
CC(C)CC(=O)NC(=S)Nc1ccc(Cl)cn1	aSyn UTR act -68
N#Cc1ccc(-c2cccnc2)nc1SCC(=O)c1ccccc1	aSyn UTR act -115.6
Nc1nonc1-n1nnc(C(=O)N/N=C/c2ccc(OCc3cccc(Cl)c3)cc2)c1CN1CCCCC1	aSyn UTR act -136
Cc1c(-c2ccc(Cl)cc2)[n+](=O)c(-c2ccccc2)cn1[O-]	aSyn UTR act -118
CCOC(=O)N1N=C(c2ccccc2)CC1(O)C(F)(F)F (stereo unspecified)	aSyn UTR act -75
COc1ccc(C2=NOC(COc3ccc4c(C)cc(=O)oc4c3)C2)c(OC)c1 (stereo unspecified)	none
Cc1ccc(NC(=O)C2OCCc3ccccc32)cc1C (stereo unspecified)	aSyn UTR act -62
Cc1ccc(Nc2nc(-c3sc(N)nc3C)cs2)cc1	aSyn UTR act -134
CCCn1c(C)cc(C(=O)COc2ncnc3sccc23)c1C	aSyn UTR act -149.6
COC(=O)c1ccc2c(c1)C(C)(C)C(/C=C/c1ccccc1O)=[N+]2C	none

High-throughput results: PubChem, Broad Institute
